In all, about 68,000 sequences were measured (“fluorescence intensity (a.u.)”: median about 9,100, highest 2% from about 16,000 on). This excerpt belongs to a sample that is enriched for the highest values.

Data on 42 sequences can be found in article PMC7819943, “Rice protein-binding microarrays: a tool to detect cis-acting elements near promoter regions in rice”.

Chain of OsWRKY34 (Q0JBA9 entry or part of it): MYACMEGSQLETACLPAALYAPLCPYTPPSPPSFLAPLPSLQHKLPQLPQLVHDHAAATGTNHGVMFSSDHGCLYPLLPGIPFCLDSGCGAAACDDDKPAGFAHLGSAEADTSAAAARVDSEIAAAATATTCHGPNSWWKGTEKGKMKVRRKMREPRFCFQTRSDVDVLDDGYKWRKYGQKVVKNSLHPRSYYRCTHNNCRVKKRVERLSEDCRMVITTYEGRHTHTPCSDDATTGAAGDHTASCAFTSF

This assay addresses OsWRKY34 (Oryza sativa, UniProt Q0JBA9 1-250). The experiment in a line: protein-binding microarray (RPBM); PBS, 2% BSA, 51.3 ng/ul salmon testes DNA, 50 uM zinc acetate, 200 nM TF, 25 C, 1 h; high values mean tight binding. The following applies: protein: recombinant; tags: N-terminal polyhistidine and DsRed monomer fusion (pET32a); label: CyDye5-dUTP incorporated in the synthesized complementary strand; 3' TTTTT single-stranded linker to array surface; dsDNA, one strand shown. Put shortly:
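Binding signal here means per-feature fluorescence intensity in arbitrary units. The values were read on an Axon 4000B scanner after a custom Agilent array, double-stranded by primer extension with Cy5-dUTP, was incubated with 200 nM protein at 25 °C for 1 h in PBS with 2% BSA, salmon testes DNA and 50 µM zinc acetate, then washed. The proteins were transcription factors with an N-terminal polyhistidine tag and DsRed, expressed in E. coli BL21-CodonPlus and purified on Ni–NTA.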
“CAAAGGTTCTAATGTTTGACCTCATTCTTATCTAAAACGACGGAGTCACCTAGTGCAG”: the binding signal was 9440 fluorescence intensity (a.u.).

For “GACCTTTTTTTCTTTTCTTCTTTGTTCTTTGTTGTTCTCTCGGAGTCACCTAGTGCAG”, the binding signal is 10700 fluorescence intensity (a.u.).

As to “CCCCGCCGTCCGCGCCGACCGCGACCTGCGCTACGCCGCCCGGAGTCACCTAGTGCAG”, the binding signal was 8450 fluorescence intensity (a.u.).

Take “CCTTCACCTCCTTGCAAGTTCCATTCTTTCATCTCGCTTCCGGAGTCACCTAGTGCAG”: the binding signal was 16500 fluorescence intensity (a.u.).

For “TTCCCTAAATGTTTGACACCGTTGACTTTTTTTTAAACATCGGAGTCACCTAGTGCAG”, the binding signal was 33300 fluorescence intensity (a.u.).

For “CCGCCTCCTTTGACCCTACCAAAATTTACCGTTGACCATGCGGAGTCACCTAGTGCAG”, the binding signal was 20000 fluorescence intensity (a.u.).

Take “ATTTTCTTTAAGAGATGTTCTTGTCTGTTGTCAGGTTTGTCGGAGTCACCTAGTGCAG”: the binding signal is 9670 fluorescence intensity (a.u.).

As to “CTACTTATCATCCATTTAAACATGCTACTAGTCATTCTTCCGGAGTCACCTAGTGCAG”, the binding signal is 10200 fluorescence intensity (a.u.).

Turning to “ACCGGTGGCTTTGTTTGGTTCCACGGTCTTCAGGTTGGGACGGAGTCACCTAGTGCAG”, the binding signal was 8130 fluorescence intensity (a.u.).

Take “TCGACAATGTCACTCCATCATATCATGGCCAAAATATAACCGGAGTCACCTAGTGCAG”: the binding signal is 8140 fluorescence intensity (a.u.).

As to “TTTTCTTTGCTTTTCGGTTTCGTTCTCCGTTTTGGTTTTTCGGAGTCACCTAGTGCAG”, the binding signal was 12400 fluorescence intensity (a.u.).

As to “GAGGTTGTTTTGTCGTCTAGCAAGTGTGTGTCGGGTGGCGCGGAGTCACCTAGTGCAG”, the binding signal is 9220 fluorescence intensity (a.u.).

As for “AAGTTTAATTTGTTATTTTTATTTTTATACGTCATCTTTTCGGAGTCACCTAGTGCAG”, the binding signal is 9760 fluorescence intensity (a.u.).

“TGTGTGCCTGTTGTCTCATTTGATCTGCCATTTCAGCGCACGGAGTCACCTAGTGCAG”: the binding signal was 10700 fluorescence intensity (a.u.).

Take “GGCCCATCTGACCAAGCCCAGCTCGCGTCGTCGTGTTGATCGGAGTCACCTAGTGCAG”: the binding signal was 8930 fluorescence intensity (a.u.).

Take “GAGTGGTGGAGGGTTGTGATTGGATGAGTAGTGGAGGTAGCGGAGTCACCTAGTGCAG”: the binding signal was 8760 fluorescence intensity (a.u.).

Turning to “CCATTGACTTTTTGTCCAACGTTTGACCATTCGTCTTATTCGGAGTCACCTAGTGCAG”, the binding signal is 17000 fluorescence intensity (a.u.).

In the case of “GAGATGTGTCCATATTTGTAGTATTGGGTGGTATCTATTTCGGAGTCACCTAGTGCAG”, the binding signal was 8550 fluorescence intensity (a.u.).

For the sequence “TCTCTTCCGGTCGGAAGCTTGCTTTCCTTTTCTTCTTCTTCGGAGTCACCTAGTGCAG”, the binding signal is 8360 fluorescence intensity (a.u.).

For the sequence “TTGACTGGGTTTTTCTTTTTTTTTTCTGTTTTGTTGTTTGCGGAGTCACCTAGTGCAG”, the binding signal is 10100 fluorescence intensity (a.u.).

“TCCGTTTCGAAATGCTTGACGCCGTTGACTTTTTTAAACACGGAGTCACCTAGTGCAG”: the binding signal was 19400 fluorescence intensity (a.u.).

As for “GTAGGGGTGGTGGATTTTTTTTTATTTGCTGAGATGATTTCGGAGTCACCTAGTGCAG”, the binding signal is 20600 fluorescence intensity (a.u.).

“GTCGGTGGAGCGGCCCTTTTTATTTCTGTGGGAGGAGGGTCGGAGTCACCTAGTGCAG”: the binding signal was 9300 fluorescence intensity (a.u.).

Regarding “TGATATCTTTTTCTTTAATGACTTTCCGTGTTTTCAACGTCGGAGTCACCTAGTGCAG”, the binding signal was 8090 fluorescence intensity (a.u.).

As to “GTGGGCAGCGGCGGCGGCCGGTGGGAGGAGGGGAAGCATGCGGAGTCACCTAGTGCAG”, the binding signal was 8380 fluorescence intensity (a.u.).

In the case of “GCGGGGTTCGTGGTGTGTGCGTGTGCGTCTCTCTCTGTCTCGGAGTCACCTAGTGCAG”, the binding signal was 21100 fluorescence intensity (a.u.).

In the case of “AATGTATGACGCCGTTGACTTTTTATCAAACGTTTGACCACGGAGTCACCTAGTGCAG”, the binding signal was 34800 fluorescence intensity (a.u.).

As for “TTCACAGTGTAGTTGTTTTATTTAGCCAGTATTTTTTTTTCGGAGTCACCTAGTGCAG”, the binding signal is 8820 fluorescence intensity (a.u.).

In the case of “TTTCTAGATGTCTACGCGTTATCAGCATGTTGATGTCTACCGGAGTCACCTAGTGCAG”, the binding signal was 8460 fluorescence intensity (a.u.).

Turning to “ACATCCCCGACCCGCCCCGCCTCACCGGTCATTCGCAGCCCGGAGTCACCTAGTGCAG”, the binding signal was 9440 fluorescence intensity (a.u.).

Consider “GGGTATAAAGTCACTCTATTCGTTCTCACCGTTTTTTCGGCGGAGTCACCTAGTGCAG”, for which the binding signal is 8150 fluorescence intensity (a.u.).

As to “CCATCGCCATTGACACGGACACCTTACCTGTCACAAAGAACGGAGTCACCTAGTGCAG”, the binding signal was 8160 fluorescence intensity (a.u.).

As for “TTCGTTAAATTATTTTTCTTTTTCGTTTTTTTTTTTTGTTCGGAGTCACCTAGTGCAG”, the binding signal is 8930 fluorescence intensity (a.u.).

“GCCGCCACCGCAACCTACCGCCGCCGCGGCAAGCCCAAGCCGGAGTCACCTAGTGCAG”: the binding signal is 8960 fluorescence intensity (a.u.).

Turning to “CGGCGGTGGTCTCCGCCGTTGGATCTGGGCGTTGACTTGTCGGAGTCACCTAGTGCAG”, the binding signal was 9160 fluorescence intensity (a.u.).

“AAATTATAACGAGGGGTGAGGGGCTAAGAACCTATTTTCGCGGAGTCACCTAGTGCAG”: the binding signal was 9700 fluorescence intensity (a.u.).

As to “CCGTCGTCGTCTTCGTCTTCCTCAGTTTATCTCCATTTCTCGGAGTCACCTAGTGCAG”, the binding signal is 13800 fluorescence intensity (a.u.).

Consider “AACCCACAATTACGCGGCGGTGCATTCTCGTTGCTTTGACCGGAGTCACCTAGTGCAG”, for which the binding signal is 11400 fluorescence intensity (a.u.).

For the sequence “CATCTCCGCCGGCCGCCGTCCTCGCCATCTTCGCCGTCCTCGGAGTCACCTAGTGCAG”, the binding signal is 12600 fluorescence intensity (a.u.).

Regarding “TACTCGTTTGGTTGTAATTTTTTTCCGCGTCTTTTCATCTCGGAGTCACCTAGTGCAG”, the binding signal was 11200 fluorescence intensity (a.u.).

On to “TCTCTGTCTCACTCTTCCTCTCTCTCACACGCACGGCGAGCGGAGTCACCTAGTGCAG”, for which the binding signal was 8380 fluorescence intensity (a.u.).

For “ACCTACTCACAATCACAGAATCACATCATAACATTATTGTCGGAGTCACCTAGTGCAG”, the binding signal was 9160 fluorescence intensity (a.u.).
